# Measurements: the supplement of paper PMC10338343
# ± gives the standard deviation.
# Tested on: MILI (PIWIL2) piRISC loaded with L1MC piRNA (26 nt)
# Assay: pre-steady-state target cleavage rate (min^-1); guide: L1MC piRNA 5'p-UAACUAAAUACUAUGCAAGCUGUAGG; higher = faster piRNA-guided slicing of the target
# Settings: auxiliary factor: none (no GTSF1)
# How it was run: (§1)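 Cleave-'n-Seq: 1 nM active affinity-purified piRISC with one synthetic guide and 0.1 nM transcribed, DNA-blocked target RNA library were mixed, with or without 500 nM GTSF1 partner protein, in HEPES–potassium acetate buffer at 33 °C for 0–8 or 0–960 min. Uncleaved targets were sequenced and normalised to depth and to weakly complementary targets, three trials were pooled, and k3 was capped at 0.0001 min^-1. The pre-steady-state cleavage rate was fitted […].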
row,Sequence,pre-steady-state target cleavage rate
1,UCCUGCUACAGCAUGCAUAGUAUAUAGUUA,0.0054 ± 0.0024
2,UCCUCCUACAGCUAGCAUAGUAUAUAGUUA,0.00339 ± 0.0026
3,UCCUGGUACAGCUUUCAUAGUAUUUAGUUA,0.0103 ± 0.0032
4,UCCUCCUACAGGAAGCAUAGUAUUUAGUUA,0.00603 ± 0.0024
5,UCCUCCUACAGCUUGCAAAGUUUUUAGUUA,0.00334 ± 0.0023
6,UCCUCCUACAGCAUGCAUAGUUUUUAGUUA,0.00447 ± 0.002
7,UCCUCCUACUGCUUGCAUACUAUUUAGUUA,0.00355 ± 0.0019
8,UCCUGCUACAGUUGCAUAGUAUUUAGUUA,0.0103 ± 0.0022
9,UCCUCCAACAGCUUGCAUAGUAAUUAGUUA,0.0065 ± 0.0021
10,UCCUGCUACAGCUUGCAUAGUAUUUAUUUA,0.00466 ± 0.0021
11,UCCUGGAUCAGCUUGCAAAGUAUUAAGUUA,0.00698 ± 0.0025
12,UCCUGGAACAGCUUGCGUAGUAUUUAGUUA,0.00716 ± 0.0018
13,UCCUGCAACAGCUUGCAUAGUAAUUAGUUA,0.00709 ± 0.0027
14,UCCUGGAACUGCUAGCAUAGUAUUUAGUUA,0.00611 ± 0.0019
15,UCCUGGAUCAGCUUGCAUAGUUUUUAGUUA,0.00873 ± 0.0021
16,UCCUGGAACAGGUUGCAUAGUAAUUAGUUA,0.0075 ± 0.0018
17,UCCUGGAUGAUGCUUGCAUAGUAUUUAGUUA,0.00923 ± 0.0034

# Tested on: EfPiwi piRISC loaded with L1MC piRNA (26 nt)
# Assay: pre-steady-state target cleavage rate (min^-1); auxiliary factor: 500 nM Ephydatia muelleri Gtsf1; guide: L1MC piRNA 5'p-UAACUAAAUACUAUGCAAGCUGUAGG; MIWI and MILI are mouse PIWI proteins and EfPiwi is from a freshwater sponge; tags in brackets are library labels; higher = faster piRNA-guided slicing of the target
# Settings: not given
# How it was run: as §1
row,Sequence,pre-steady-state target cleavage rate
1,UCCUGGAUCAGCUUGCAUAGUAUUUAGUUU [g2:g22:cont:t1U],0.121 ± 0.025
2,UCCUGGAUCUGCUUGCAUAGUUUUUAGUUA,0.00787 ± 0.0041
3,UCCUCUUACAGCUUGCAUAGUAUUUAGUUA,0.243 ± 0.061
4,UCCUCCUACAGAUUGCAUAGUAUUUAGUUA,0.0555 ± 0.014
5,UCCUCUCUACAGCUUGCAUAGUAUUUAGUUA,0.0164 ± 0.006
6,UCCUGCUACACGUUGCAUAGUAUUUAGUAA,0.00458 ± 0.0025
7,UCCUGCUUCAGCUUGCAUAGUAUUUAGAUA,0.00521 ± 0.0024
8,UCCUGCUACACUUGCAUAGUAUUUAGUUA,0.00903 ± 0.0027
9,UCCUGGUACAGCAUGCAUAGUAUUUAGUAA,0.00753 ± 0.0032
10,UCCUCCAUGAGCUUGCAUAGUAUUUAGUUA,0.0146 ± 0.004
11,UCCUGGUACAGCUGUGCAUAGUAUUUAGUUA,0.00903 ± 0.0034
12,UCCUGGUACAGCUUGGUUAGUAUUUAGUUA,0.00478 ± 0.0032
13,UCCUGCUACAGCUUGCUUAGUUUUUAGUUA,0.0055 ± 0.0019
14,UCCUGGUACAGCUUGCAUAGUAUUUAGUCUA,0.00521 ± 0.0031
15,UCCUGGAUGAGCUAGCAUUGUAUUUAGUUA,0.00519 ± 0.0032
16,UCCUGGAUGAGCUAUGCAUAGUAUUUAGUUA,0.0256 ± 0.0076
17,UCCUGCUACAGCUUGCAUAGUAUUUAGUUU [g2:g25:cont:t1U],0.158 ± 0.042
18,UCCUGGAUGAGCUUGCUUAGUAUUUAGUUA,0.00629 ± 0.0027
19,UCCUGGAUCAGCUUGCAAAGUAUUUAGUUA,0.0218 ± 0.0057
20,UCCUGGUACAGCUUGCAUUGUAUUUAGUUA,0.00513 ± 0.002

row,Sequence,pre-steady-state target cleavage rate
1,UCCUGGAACAGCUUGAAUAGUAUUUAGUUA,0.0656 ± 0.017
2,UCCUGGUACAGGAAGCAUAGUAUUUAGUUA,0.00248 ± 0.0023
3,UCCUGGAUGAGCUUGCAUCGUAUUUAGUUA,0.00975 ± 0.0029
4,UCCUGCUACAGCAUGCAUAGUAUAUAGUUA,0.00599 ± 0.0029
5,UCCUCCUACAGCUAGCAUAGUAUAUAGUUA,0.00495 ± 0.0026
6,UCCUGGUACAGCUUUCAUAGUAUUUAGUUA,0.00404 ± 0.0023
7,UCCUCCUACAGGAAGCAUAGUAUUUAGUUA,0.0159 ± 0.0041
8,UCCUCCUACAGCUUGCAAAGUUUUUAGUUA,0.00281 ± 0.0022
9,UCCUCCUACAGCAUGCAUAGUUUUUAGUUA,0.00379 ± 0.0028
10,UCCUCCUACUGCUUGCAUACUAUUUAGUUA,0.0106 ± 0.0044
11,UCCUGCUACAGUUGCAUAGUAUUUAGUUA,0.0766 ± 0.022
12,UCCUCCAACAGCUUGCAUAGUAAUUAGUUA,0.0103 ± 0.0047
13,UCCUGCUACAGCUUGCAUAGUAUUUAUUUA,0.0055 ± 0.0037
14,UCCUGGAUCAGCUUGCAAAGUAUUAAGUUA,0.00373 ± 0.0026
15,UCCUGGAACAGCUUGCGUAGUAUUUAGUUA,0.00807 ± 0.0034
16,UCCUGCAACAGCUUGCAUAGUAAUUAGUUA,0.00951 ± 0.0021
17,UCCUGGAACUGCUAGCAUAGUAUUUAGUUA,0.0171 ± 0.0058
18,UCCUGGAUCAGCUUGCAUAGUUUUUAGUUA,0.00592 ± 0.0018
19,UCCUGGAACAGGUUGCAUAGUAAUUAGUUA,0.0061 ± 0.0024
20,UCCUGGAUGAUGCUUGCAUAGUAUUUAGUUA,0.0738 ± 0.022
